The panel holds about 83,000 compounds, 20% with a hit somewhere; the sample as a whole holds those more often.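 The endpoint reported here, percent growth, reads 100 for growth as untreated, 0 for no net growth and -100 for all cells dead.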 Unmarked numbers belong to inactive results. Calls of active or inactive are those of the source. The calls were made as follows: active = growth percent below 10; inactive = the rest.

The subject of the experiment is HL-60(TB) leukemia. The experiment in a line: NCI-60 one-dose screen, 48 h (100 = growth as untreated, 0 = no growth, -100 = all killed). The settings on record: 10 µM unless noted.
For the molecule `COc1cc2c(cc1OC)-c1ccc3cc4c(cc3c1N(CCN1CCCC1)C2)OCO4`, the growth was -39.7% (active).
On to `COc1ccc(-n2c(=O)c3ccccc3n(Cc3ccc(C(=O)NO)cc3)c2=O)cc1`, for which the growth was -4.17% (active).
Next, `COc1ccc(S(=O)(=O)Nc2cc(/C=C\c3cc(OC)c(OC)c(OC)c3)ccc2OC)cc1`: -31.6% (active); `COc1cc2cc(Oc3ccc(NC(=O)Nc4ccc(Cl)c(C(F)(F)F)c4)cc3)c(C)nc2cc1OC`: -40.6% (active).
With `Cc1ccc(C(=O)c2oc3ccc4c(C)cc(=O)oc4c3c2C)cc1` the figure was 7.9% (active); with `CN1C(N2CCN(S(=O)(=O)c3ccccc3)CC2)=NS(=O)(=O)c2ccccc21`, 116%.
Next, `[O-][n+]1ccccc1CCN(O)CCc1cccc[n+]1[O-]`: 74.2%.
In the case of `COc1ccc(-c2cc(C(=O)N=Nc3c(O)[nH]c4ccc(Br)cc34)no2)cc1`, the growth was 95.1%.
Next, `CCCCCCCCCCCCCCCCCC1=NCCN1CCOC1=C(Cl)C(=O)c2ccccc2C1=O`: 70.1%.
For the molecule `Cc1ccc(NS(=O)(=O)c2ccc(-c3cnc(C4CC4)o3)cc2)cc1C`, the growth was -1.17% (active).
Next, `COc1ccc(/C=C2\COc3ccc(O)cc3C2=O)cc1`: -33.1% (active); `COc1cc(C(=O)n2nc(N3CCOCC3)c3cc(-n4cccc4)ccc32)cc(OC)c1OC`: 61.6%; `N#Cc1nc(-c2ccc(F)cc2)oc1S(=O)(=O)N1CCN(c2ccc(F)cc2)CC1`: 52.3%.
`O=S(=O)(NCCNc1cc(-c2c(-c3cccc(O)c3)nc3sccn23)ccn1)c1ccc(Br)cc1`: the growth is 77.6%.
Regarding `Brc1ccc2[nH]cc(-c3nc(-c4c[nH]c5ccncc45)cs3)c2c1`, the growth is -55.4% (active).
With `CC(C)(C)OC(=O)NCCc1ccc(N=C=S)cc1` the figure was 19.8%.
With `CCN(CC)CCCNC(=O)c1ccc(N)cc1O` the figure was 82.4%.
With `CCCCCCCCCCCCCCCCCC1=NC(C)(CO)CO1` (stereo not given) the figure was 87.2%; with `Clc1ccc(/C=C2\CCCC3C2=Nc2ccccc2NC3c2ccc(Cl)cc2)cc1` (stereo not given), 73.9%.
With `COc1ccc(-c2nc(-c3cc(OC)cc(OC)c3)[nH]c2-c2ccc(OC)cc2)cc1`, the growth was 30.1%.
With `Cn1c(I)c(C#C[Si](C)(C)C)c(=O)[nH]c1=O`, the growth was -67.8% (active).
With `COc1ccc(-c2nnc(N3CCN(C(=O)CN4CCN(c5ccc(Cl)cc5)CC4)CC3)nc2-c2ccc(OC)cc2)cc1` the figure was -37.4% (active); with `COc1cc(NCc2ccc3nc(N)nc(N)c3c2C)cc(OC)c1OC` (tested in a mixture with another compound), 25.7%; with `CCN(C(=O)N1CCN(c2cc3c(cc2F)c(=O)c(C(=O)O)cn3C2CC2)CC1)c1nc(-c2ccccc2)cs1`, -34% (active).
With `COC(=O)[C@]12CC[C@@H](C)[C@H](C)[C@@H]1C1=CC[C@@H]3[C@@]4(C)C=C(O)C(=O)[C@@]5(C)COC(=C54)C[C@@]3(C)[C@]1(C)CC2` the figure was -50% (active).
Turning to `CCc1ccc(CCC(=O)Nc2ncc(Cc3cc(Cl)ccc3Cl)s2)o1`, the growth was -44.5% (active).
For the molecule `O=C(NC1CCCCCC1)c1ccc2c(=O)n3c(nc2c1)CCCCC3`, the growth is 144%.
Regarding `CCOC(=O)c1sc(Nc2ncccn2)nc1-c1ccccn1`, the growth is 109%.
Next, `COc1cccc(Nc2nc(SC)nc(-c3cccc([N+](=O)[O-])c3)c2C#N)c1`: 112%; `CCOC(=O)CSSCC(=O)OCC`: 108%.
With `COc1ccc(COc2cc3oc(=O)c4cc(C(C)O)ccc4c3cc2OC)cc1` (stereo not given) the figure was 73.1%; with `NC(=O)N/N=C\c1ccco1`, 102%.
Next, `COc1cc(-c2nc(-c3nnc(-c4ccccc4Cl)o3)c3ccccn23)cc(OC)c1OC`: 67.1%; `COc1ccc(-c2nnc(SCC(=O)c3ccccc3)o2)cc1`: 80.5%.
For the molecule `Clc1ccc(C2CC(c3cccc(Nc4ccncc4)c3)=NN2c2ccccc2)cc1` (stereo not given), the growth is -38.6% (active).
As to `CCCCC(=O)OC1CCCCC1C` (stereo not given), the growth was 117%.
Next, `CCOC(=O)[C@@H]1[C@H](c2ccccc2)[C@H]([N+](=O)[O-])[C@H](c2cn(-c3ccccc3)nc2C)N1Cc1ccccc1`: 77.7%.
With `CN1C/C=C\CCOc2cccc(c2)-c2ccnc(n2)Nc2cccc(c2)C1` the figure was -51.9% (active); with `O=C(Nc1cnn2ccc(N3CCC[C@@H]3c3cc(F)ccc3F)nc12)N1CC[C@H](O)C1`, 126%.
Next, `O=C(Nc1cccc(-n2cc(-c3ccncc3)c(-c3ccc(Cl)c(O)c3)n2)c1)Nc1ccc(Cl)c(C(F)(F)F)c1`: -11.2% (active).

(Values after PubChem BioAssay (NCI).)
